# Assay results published in PubChem BioAssay (NCI).
# The panel holds about 83,000 compounds, 20% with a hit somewhere; the sample as a whole holds those more often.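 Each cell line was grown in a 96-well plate and treated with one concentration of compound for 48 hours. Values below 10 were considered active.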 Unmarked numbers belong to inactive results. Active and inactive are the calls of the source.
# Tests used:
# Assay in all cases: NCI-60 one-dose screen, 48 h (100 = growth as untreated, 0 = no growth, -100 = all killed)
# Conditions in all cases: 10 µM
# HCT-15 colon = system: HCT-15 colon
# HT29 colon = system: HT29 colon
# SNB-75 CNS = system: SNB-75 CNS
# SNB-19 CNS = system: SNB-19 CNS
# U251 CNS = system: U251 CNS
# PC-3 prostate = system: PC-3 prostate
# SK-MEL-5 melanoma = system: SK-MEL-5 melanoma
# UACC-62 melanoma = system: UACC-62 melanoma
# LOX IMVI melanoma = system: LOX IMVI melanoma
# SK-MEL-28 melanoma = system: SK-MEL-28 melanoma
Structure (SMILES),growth (HCT-15 colon),growth (HT29 colon),growth (SNB-75 CNS),growth (SNB-19 CNS),growth (U251 CNS),growth (PC-3 prostate),growth (SK-MEL-5 melanoma),growth (UACC-62 melanoma),growth (LOX IMVI melanoma),growth (SK-MEL-28 melanoma)
COc1ccc(CCc2nc3cc(-c4c(C)noc4C)ccc3n2CCN2CCOCC2)cc1,52.8%,12.8%,27.8%,48.9%,17%,11.8%,-0.324% (active),20%,50.2%,33.6%
Nc1ccccc1NC(=O)CCCCCCC(=O)Nc1ccc2c(c1)/C(=C/c1ccc[nH]1)C(=O)N2,89.8%,48.2%,-2.9% (active),49.8%,20.5%,29%,55.1%,25.8%,43.9%,42.7%
COc1cc(-c2n/c(=C\c3c(O)[nH]c4ccccc34)cc3c2=Nc2ccccc2-3)cc(OC)c1OC,14.3%,4.2% (active),5.55% (active),37.7%,12.5%,30.2%,2.12% (active),40%,25.8%,42.8%
CC(=O)Oc1c(C)c(C)c2c(c1C)CCC(C)(CC(=O)OCCCCCCCCCCC[P+](c1ccccc1)(c1ccccc1)c1ccccc1)O2 (stereo not given),-69.3% (active),-53.9% (active),-47.8% (active),-78.8% (active),-93.1% (active),-51% (active),-96.7% (active),-86.1% (active),-92.6% (active),-86.9% (active)
O=C(CCCC(=O)N/N=C/c1cc(Cl)ccc1O)N/N=C\c1cc(Cl)ccc1O,28.1%,55.4%,58.9%,48.1%,21%,24%,-1.89% (active),-16.9% (active),7.26% (active),35.8%
Nc1ccc2c(c1)Cc1cc(N)c(Cl)cc1-2,100%,101%,86.7%,92.9%,93.2%,95.7%,93.9%,83.9%,104%,103%
Clc1cc(Cl)c(Cl)c(-c2nc(-c3cccnc3)cs2)c1,87.1%,46.3%,91.7%,103%,88.7%,88.5%,93.9%,77.5%,64.4%,72.2%
COc1ccc(-c2[nH]ncc2/C=C/c2cc(C(F)(F)F)[nH]c(=O)n2)cc1,97%,99.1%,88%,91%,88.5%,98.7%,93.7%,102%,87.4%,114%
Cc1ccc(C2C=C(c3ccc(Cl)cc3)N=C3SC=CN32)c(Br)c1 (stereo not given),75.1%,67.9%,75.5%,74.2%,60.3%,65.5%,84.8%,83.3%,55.9%,105%
COc1ccc(-c2csc(-c3cc(Cl)cc(Cl)c3Cl)n2)cc1,89.2%,101%,91.6%,103%,93.3%,95%,29.2%,63%,83.1%,107%
CCN(CC)CC(O)CNc1ccnc2cc(Cl)c(Cl)cc12 (stereo not given),69.5%,77.6%,92.9%,110%,75.4%,80%,84.7%,92.8%,73.9%,97.6%
